{
  "source": "PubChem BioAssay (EPA / NIEHS)",
  "key": {"[1]": {"target": "human AMP-activated Protein Kinase, alpha 1 (AMPKa1), PRKAA1 (gene 5562) (UniProt Q13131)", "sequence (Q13131 whole entry, looked up)": "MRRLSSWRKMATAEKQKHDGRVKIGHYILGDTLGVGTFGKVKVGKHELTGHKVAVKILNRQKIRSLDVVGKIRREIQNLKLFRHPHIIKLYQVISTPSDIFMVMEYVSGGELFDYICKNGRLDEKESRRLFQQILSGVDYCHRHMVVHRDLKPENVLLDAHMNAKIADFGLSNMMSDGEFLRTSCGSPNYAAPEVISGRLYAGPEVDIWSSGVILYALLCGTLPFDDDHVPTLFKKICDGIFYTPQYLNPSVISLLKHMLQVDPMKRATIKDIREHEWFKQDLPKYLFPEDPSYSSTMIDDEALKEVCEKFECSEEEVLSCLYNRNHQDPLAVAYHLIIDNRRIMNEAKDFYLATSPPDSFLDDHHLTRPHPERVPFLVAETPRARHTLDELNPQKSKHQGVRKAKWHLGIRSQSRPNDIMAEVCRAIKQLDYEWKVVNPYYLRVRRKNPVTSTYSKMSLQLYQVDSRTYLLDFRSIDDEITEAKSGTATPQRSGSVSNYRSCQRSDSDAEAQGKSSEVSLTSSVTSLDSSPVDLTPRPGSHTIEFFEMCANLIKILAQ", "assay": "NVS_ENZ_hAMPKa1: NovaScreen (NVS) Enzymatic Assay for human AMP-activated Protein Kinase, alpha 1 (AMPKa1) (AID 2283130)", "in_short": "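Recombinant human AMPKα1 activity was measured cell-free by fluorescent substrate conversion with electrophoretic mobility-shift separation, 1 h after dosing. Duplicate single-point screening was at 25 uM; actives (≥30% inhibition) were retested in concentration-response up to 50 uM.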"}, "[2]": {"target": "Caspase-1 (Homo sapiens) (UniProt P29466)", "sequence (P29466 whole entry, looked up)": "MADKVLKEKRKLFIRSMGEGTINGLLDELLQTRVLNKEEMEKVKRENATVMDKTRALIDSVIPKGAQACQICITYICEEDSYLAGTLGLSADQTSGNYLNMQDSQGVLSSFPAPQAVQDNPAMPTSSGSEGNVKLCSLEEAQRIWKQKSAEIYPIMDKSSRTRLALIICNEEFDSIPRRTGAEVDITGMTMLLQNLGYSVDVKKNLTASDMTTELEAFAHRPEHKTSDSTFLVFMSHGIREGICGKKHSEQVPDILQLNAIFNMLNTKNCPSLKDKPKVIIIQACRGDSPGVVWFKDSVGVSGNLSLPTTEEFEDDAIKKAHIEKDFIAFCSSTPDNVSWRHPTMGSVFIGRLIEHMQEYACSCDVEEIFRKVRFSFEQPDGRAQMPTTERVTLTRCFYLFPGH", "assay": "NVS_ENZ_hCASP1: NovaScreen (NVS) Enzymatic Assay for human Caspase 1 (CASP1) (AID 2283132)", "experimental": "NVS_ENZ_hCASP1 is a biochemical, single-readout assay that uses extracted gene-proteins from E. coli in a cell-free assay. Measurements were taken 1 hour after chemical dosing in a 96-well plate.NVS_ENZ_hCASP1 is one of one assay component(s) measured or calculated from the NVS_ENZ_hCASP1 assay. It is designed to make measurements of enzyme activity, a form of enzyme reporter, as detected with fluorescence intensity signals by Fluorescence technology.Data from the assay component NVS_ENZ_hCASP1 was analyzed into 1 assay endpoint. This assay endpoint, NVS_ENZ_hCASP1, was analyzed in the positive analysis fitting direction relative to DMSO as the negative control and baseline of activity. […] Furthermore, this assay endpoint can be referred to as a primary readout, because this assay has produced multiple assay endpoints where this one serves a enzymatic activity function. […]\nBinding assays used specific radioligands (tritiated, iodinated) with non-radioactive competitive displacement ligands in agonist or antagonist protocols (as indicated) and various reference compounds and inhibitors to titrate specific binding to receptors and transporters. Most enzyme assays (CYPs, kinases, phosphatases, proteases, HDACs) used recombinant protein and specific substrates (fluorescence mostly, some colorimetric and radioactive) and inhibitors, followed by a biochemical separation of substrate and product. […]"}, "[3]": {"target": "human Caspase 10 (CASP10), CASP10 (gene 843) (UniProt Q92851)", "sequence (Q92851 whole entry, looked up)": "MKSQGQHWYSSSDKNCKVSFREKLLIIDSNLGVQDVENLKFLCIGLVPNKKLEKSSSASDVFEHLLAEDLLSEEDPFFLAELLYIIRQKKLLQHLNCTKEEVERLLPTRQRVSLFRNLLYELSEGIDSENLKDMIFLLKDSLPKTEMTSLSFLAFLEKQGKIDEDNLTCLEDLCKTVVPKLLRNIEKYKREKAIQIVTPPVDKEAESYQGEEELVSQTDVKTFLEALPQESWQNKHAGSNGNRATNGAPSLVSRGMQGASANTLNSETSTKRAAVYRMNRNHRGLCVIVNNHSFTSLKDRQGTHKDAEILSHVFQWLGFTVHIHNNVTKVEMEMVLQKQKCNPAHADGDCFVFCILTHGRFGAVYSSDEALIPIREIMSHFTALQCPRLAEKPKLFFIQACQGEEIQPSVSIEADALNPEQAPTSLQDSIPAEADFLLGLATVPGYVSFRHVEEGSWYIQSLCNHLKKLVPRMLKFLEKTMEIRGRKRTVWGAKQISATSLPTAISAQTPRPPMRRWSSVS", "assay": "NVS_ENZ_hCASP10: NovaScreen (NVS) Enzymatic Assay for human Caspase 10 (CASP10) (AID 2283133)", "experimental": "NVS_ENZ_hCASP10 is a biochemical, single-readout assay that uses extracted gene-proteins from E. coli in a cell-free assay. Measurements were taken 1 hour after chemical dosing in a 96-well plate.NVS_ENZ_hCASP10 is one of one assay component(s) measured or calculated from the NVS_ENZ_hCASP10 assay. It is designed to make measurements of enzyme activity, a form of enzyme reporter, as detected with fluorescence intensity signals by Fluorescence technology.Data from the assay component NVS_ENZ_hCASP10 was analyzed into 1 assay endpoint. This assay endpoint, NVS_ENZ_hCASP10, was analyzed in the positive analysis fitting direction relative to DMSO as the negative control and baseline of activity. Using a type of enzyme reporter, loss-of-signal activity can be used to understand changes in the enzymatic activity as they relate to the gene CASP10. Furthermore, this assay endpoint can be referred to as a primary readout, because this assay has produced multiple assay endpoints where this one serves a enzymatic activity function. To generalize the intended target to other relatable targets, this assay endpoint is annotated to the protease intended target family, where the subfamily is cysteine protease. […]"}, "[4]": {"target": "human Caspase 2 (CASP2), CASP2 (gene 835) (UniProt P42575)", "sequence (P42575 whole entry, looked up)": "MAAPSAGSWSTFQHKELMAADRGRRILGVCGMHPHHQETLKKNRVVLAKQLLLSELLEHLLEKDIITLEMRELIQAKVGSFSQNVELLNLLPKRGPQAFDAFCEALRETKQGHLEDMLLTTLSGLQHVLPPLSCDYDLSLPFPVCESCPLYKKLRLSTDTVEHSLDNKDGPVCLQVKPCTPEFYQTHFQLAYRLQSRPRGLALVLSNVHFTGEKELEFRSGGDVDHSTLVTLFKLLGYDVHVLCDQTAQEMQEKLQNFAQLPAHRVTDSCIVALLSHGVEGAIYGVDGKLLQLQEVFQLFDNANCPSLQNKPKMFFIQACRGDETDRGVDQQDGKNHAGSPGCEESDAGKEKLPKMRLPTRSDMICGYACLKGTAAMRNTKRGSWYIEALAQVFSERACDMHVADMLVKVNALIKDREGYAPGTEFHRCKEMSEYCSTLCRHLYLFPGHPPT", "assay": "NVS_ENZ_hCASP2: NovaScreen (NVS) Enzymatic Assay for human Caspase 2 (CASP2) (AID 2283135)", "in_short": "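E. coli-expressed enzyme in a cell-free protease assay, fluorescence read 1 h after dosing. Compounds at 25 uM in duplicate, with concentration-response up to 50 uM for hits; loss of signal against DMSO baseline.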"}, "[5]": {"target": "human Caspase 5 (CASP5), CASP5 (gene 838) (UniProt P51878)", "sequence (P51878 whole entry, looked up)": "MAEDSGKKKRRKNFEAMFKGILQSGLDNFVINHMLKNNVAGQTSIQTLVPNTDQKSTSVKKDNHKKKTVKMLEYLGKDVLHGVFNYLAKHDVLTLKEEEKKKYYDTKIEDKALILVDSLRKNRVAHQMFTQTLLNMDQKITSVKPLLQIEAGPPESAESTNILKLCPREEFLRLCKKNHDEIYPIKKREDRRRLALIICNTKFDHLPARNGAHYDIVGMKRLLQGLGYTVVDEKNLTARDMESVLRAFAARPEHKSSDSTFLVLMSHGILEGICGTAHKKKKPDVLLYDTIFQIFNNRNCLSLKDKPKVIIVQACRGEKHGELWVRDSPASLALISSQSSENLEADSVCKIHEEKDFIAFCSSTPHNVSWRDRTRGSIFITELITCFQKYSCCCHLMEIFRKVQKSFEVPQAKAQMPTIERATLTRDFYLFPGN", "assay": "NVS_ENZ_hCASP5: NovaScreen (NVS) Enzymatic Assay for human Caspase 5 (CASP5) (AID 2283137)", "in_short": "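E. coli-derived enzyme, cell-free, 2 h incubation, fluorescence intensity. 25 uM duplicate single-point; hits → concentration series to 50 uM. DMSO baseline, positive/negative controls on every plate.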"}, "[6]": {"target": "human AKT serine/threonine Kinase 1 (AKT1), AKT1 (gene 207) (UniProt P31749)", "sequence (P31749 whole entry, looked up)": "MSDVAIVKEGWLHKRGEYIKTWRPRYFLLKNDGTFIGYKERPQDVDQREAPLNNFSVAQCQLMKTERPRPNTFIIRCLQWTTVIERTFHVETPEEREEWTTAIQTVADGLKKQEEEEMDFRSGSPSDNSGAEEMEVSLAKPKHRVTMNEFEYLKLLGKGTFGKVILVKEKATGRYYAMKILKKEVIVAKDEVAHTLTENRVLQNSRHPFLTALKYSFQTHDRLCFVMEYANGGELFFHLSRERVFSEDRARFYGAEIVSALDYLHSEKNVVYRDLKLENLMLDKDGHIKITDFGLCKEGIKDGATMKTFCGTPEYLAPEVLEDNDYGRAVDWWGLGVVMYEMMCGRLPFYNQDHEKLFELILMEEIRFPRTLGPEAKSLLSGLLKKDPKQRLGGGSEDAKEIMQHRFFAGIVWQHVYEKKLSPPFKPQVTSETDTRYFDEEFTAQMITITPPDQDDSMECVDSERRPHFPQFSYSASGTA", "assay": "NVS_ENZ_hAKT1: NovaScreen (NVS) Enzymatic Assay for human AKT serine/threonine Kinase 1 (AKT1) (AID 2283138)", "in_short": "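Recombinant AKT1, specific substrate, cell-free; 1 h; fluorescence intensity/electrophoretic mobility shift. Duplicate single-point 25 uM, then singleton CRC max 50 uM. DMSO = negative control/baseline; signal loss = inhibition.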"}, "[7]": {"target": "human Beta-secretase (BACE), BACE1 (gene 23621) (UniProt P56817)", "sequence (P56817 whole entry, looked up)": "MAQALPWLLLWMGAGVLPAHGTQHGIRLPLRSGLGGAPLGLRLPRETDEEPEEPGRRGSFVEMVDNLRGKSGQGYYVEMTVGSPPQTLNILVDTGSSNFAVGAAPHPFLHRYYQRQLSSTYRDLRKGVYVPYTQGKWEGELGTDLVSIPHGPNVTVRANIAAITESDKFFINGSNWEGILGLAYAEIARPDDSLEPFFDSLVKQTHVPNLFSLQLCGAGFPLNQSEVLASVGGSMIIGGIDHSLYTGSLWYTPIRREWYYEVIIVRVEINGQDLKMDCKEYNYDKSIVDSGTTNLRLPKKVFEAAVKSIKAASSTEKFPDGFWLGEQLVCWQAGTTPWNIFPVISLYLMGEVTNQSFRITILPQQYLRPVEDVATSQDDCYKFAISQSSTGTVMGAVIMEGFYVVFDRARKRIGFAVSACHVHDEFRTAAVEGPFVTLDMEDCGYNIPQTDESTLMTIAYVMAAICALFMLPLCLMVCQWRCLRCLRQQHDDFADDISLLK", "assay": "NVS_ENZ_hBACE: NovaScreen (NVS) Enzymatic Assay for human Beta-secretase (BACE) (AID 2283140)", "in_short": "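Compounds were first tested in duplicate at 25 uM, then actives in concentration series, against recombinant BACE1 from SF9 cells. Enzyme activity was measured by fluorescence intensity 1 hour after dosing, with DMSO as negative control.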"}, "[8]": {"target": "human AKT serine/threonine Kinase 2 (AKT2), AKT2 (gene 208) (UniProt P31751)", "sequence (P31751 whole entry, looked up)": "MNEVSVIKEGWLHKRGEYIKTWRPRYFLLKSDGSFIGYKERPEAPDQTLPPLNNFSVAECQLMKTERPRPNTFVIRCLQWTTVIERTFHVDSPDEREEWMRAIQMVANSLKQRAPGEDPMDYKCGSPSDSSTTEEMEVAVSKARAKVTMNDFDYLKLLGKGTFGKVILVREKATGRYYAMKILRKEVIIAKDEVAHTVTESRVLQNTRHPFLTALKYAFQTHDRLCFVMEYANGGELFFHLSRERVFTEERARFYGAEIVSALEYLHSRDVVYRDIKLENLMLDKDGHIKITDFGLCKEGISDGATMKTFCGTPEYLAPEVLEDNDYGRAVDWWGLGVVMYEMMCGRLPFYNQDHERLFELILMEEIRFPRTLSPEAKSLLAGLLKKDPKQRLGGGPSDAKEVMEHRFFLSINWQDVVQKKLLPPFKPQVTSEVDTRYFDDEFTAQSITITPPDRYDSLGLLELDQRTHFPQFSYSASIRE", "assay": "NVS_ENZ_hAKT2: NovaScreen (NVS) Enzymatic Assay for human AKT serine/threonine Kinase 2 (AKT2) (AID 2283141)", "in_short": "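Cell-free fluorescence/electrophoretic mobility shift readout of recombinant human AKT2 activity, 1 h after chemical dosing. Duplicate primary screen at 25 uM, then singleton concentration-response up to 50 uM; loss of signal versus DMSO baseline.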"}, "[9]": {"target": "human Aurora Kinase A - serine/threonine-protein Kinase 6 (AurA), AURKA (gene 6790) (UniProt O14965)", "sequence (O14965 whole entry, looked up)": "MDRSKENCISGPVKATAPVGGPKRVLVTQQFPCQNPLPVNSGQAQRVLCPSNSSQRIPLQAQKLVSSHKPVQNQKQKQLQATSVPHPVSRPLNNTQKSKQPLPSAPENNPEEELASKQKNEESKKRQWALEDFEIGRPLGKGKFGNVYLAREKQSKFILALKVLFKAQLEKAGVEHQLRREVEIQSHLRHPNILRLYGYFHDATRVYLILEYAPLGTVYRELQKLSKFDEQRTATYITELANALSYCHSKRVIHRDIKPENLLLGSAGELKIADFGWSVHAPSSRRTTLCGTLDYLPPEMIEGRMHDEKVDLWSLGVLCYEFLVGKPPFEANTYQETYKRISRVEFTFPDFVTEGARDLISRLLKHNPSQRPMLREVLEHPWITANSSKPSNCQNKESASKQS", "assay": "NVS_ENZ_hAurA: NovaScreen (NVS) Enzymatic Assay for human Aurora Kinase A - serine/threonine-protein Kinase 6 (AurA) (AID 2283142)", "in_short": "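Cell-free enzymatic assay with human Aurora A, 1 hour after dosing. Fluorescent substrate turnover detected after electrophoretic mobility shift separation of substrate and product. Screened at 25 uM, actives retested in concentration-response up to 50 uM.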"}, "[10]": {"target": "human Acid Phosphatase 1 (ACP1), ACP1 (gene 52) (UniProt P24666)", "sequence (P24666 whole entry, looked up)": "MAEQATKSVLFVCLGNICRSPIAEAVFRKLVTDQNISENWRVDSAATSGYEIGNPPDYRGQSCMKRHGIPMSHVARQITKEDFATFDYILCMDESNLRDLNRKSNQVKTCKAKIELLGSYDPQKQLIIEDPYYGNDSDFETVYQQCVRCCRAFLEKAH", "assay": "NVS_ENZ_hACP1: NovaScreen (NVS) Enzymatic Assay for human Acid Phosphatase 1 (ACP1) (AID 2283136)", "experimental": "NVS_ENZ_hACP1 is a biochemical, single-readout assay that uses extracted gene-proteins from SF9 in a cell-free assay. Measurements were taken 1.5 hours after chemical dosing in a 384-well plate.NVS_ENZ_hACP1 is one of one assay component(s) measured or calculated from the NVS_ENZ_hACP1 assay. It is designed to make measurements of enzyme activity, a form of enzyme reporter, as detected with fluorescence intensity signals by Fluorescence and electrophoretic mobility shift technology.Data from the assay component NVS_ENZ_hACP1 was analyzed into 1 assay endpoint. This assay endpoint, NVS_ENZ_hACP1, was analyzed in the positive analysis fitting direction relative to DMSO as the negative control and baseline of activity. Using a type of enzyme reporter, loss-of-signal activity can be used to understand changes in the enzymatic activity as they relate to the gene ACP1. Furthermore, this assay endpoint can be referred to as a primary readout, because this assay has produced multiple assay endpoints where this one serves a enzymatic activity function. To generalize the intended target to other relatable targets, this assay endpoint is annotated to the phosphatase intended target family, where the subfamily is acid phosphatase.\nBinding assays used specific radioligands (tritiated, iodinated) with non-radioactive competitive displacement ligands in agonist or antagonist protocols (as indicated) and various reference compounds and inhibitors to titrate specific binding to receptors and transporters. Most enzyme assays (CYPs, kinases, phosphatases, proteases, HDACs) used recombinant protein and specific substrates (fluorescence mostly, some colorimetric and radioactive) and inhibitors, followed by a biochemical separation of substrate and product. All assays for the biochemical HTS were initially run in duplicate at a single concentration (10 uM for CYP450 assays and 25 uM for all others). […] Each assay was run with positive and negative controls, and concurrent controls on every plate. […]"}},
  "note": "Inconclusive results are not listed. Active and inactive are the calls of the source. How the source made its calls: active means hit-call score of the fitted dose curve at least 0.9, where 1 is the maximum; inconclusive means response in the unintended direction; inactive means score below 0.9.",
  "data": [
    {"smiles": "CC(C)O.CC(C)O.OCCN(CCO)CCO.OCCN(CCO)CCO.[Ti]", "values": [
      {"measurement": "AC50", "setting": "[1]", "value": "1.5 µM (active)"},
      {"measurement": "AC50", "setting": "[2]", "value": "1.37 µM (active)"},
      {"measurement": "AC50", "setting": "[3]", "value": "8.59 µM (active)"},
      {"measurement": "AC50", "setting": "[4]", "value": "3.12 µM (active)"},
      {"measurement": "AC50", "setting": "[5]", "value": "1.81 µM (active)"},
      {"measurement": "AC50", "setting": "[6]", "value": "0.00319 µM (active)"},
      {"measurement": "AC50", "setting": "[7]", "value": "7.67 µM (active)"},
      {"measurement": "AC50", "setting": "[8]", "value": "3.46 µM (active)"},
      {"measurement": "AC50", "setting": "[9]", "value": "4.96 µM (active)"}
    ]},
    {"smiles": "O=c1oc2ccccc2c(O)c1C(CC(O)c1ccc(-c2ccc(Br)cc2)cc1)c1ccccc1", "note": "(stereo not drawn)", "values": [
      {"measurement": "AC50", "setting": "[5]", "value": "9.45 µM (active)"}
    ]},
    {"smiles": "O=C(N[C@H]1CN2CCC1CC2)c1ccc2c(c1)OCCO2", "values": [
      {"measurement": "outcome", "setting": "[1]", "value": "inactive"},
      {"measurement": "outcome", "setting": "[4]", "value": "inactive"},
      {"measurement": "outcome", "setting": "[7]", "value": "inactive"},
      {"measurement": "outcome", "setting": "[9]", "value": "inactive"}
    ]},
    {"smiles": "Nc1ccc(N)cc1", "values": [
      {"measurement": "AC50", "setting": "[5]", "value": "5.42 µM (active)"},
      {"measurement": "AC50", "setting": "[7]", "value": "15.1 µM (active)"}
    ]},
    {"smiles": "CN(C)C(=S)S", "values": [
      {"measurement": "outcome", "setting": "[7]", "value": "inactive"}
    ]},
    {"smiles": "COc1ccccc1N", "values": [
      {"measurement": "outcome", "setting": "[6]", "value": "inactive"},
      {"measurement": "outcome", "setting": "[8]", "value": "inactive"}
    ]},
    {"smiles": "CCCCCCCCCCCCOS(=O)(=O)O", "values": [
      {"measurement": "outcome", "setting": "[1]", "value": "inactive"},
      {"measurement": "AC50", "setting": "[9]", "value": "28.5 µM (active)"}
    ]},
    {"smiles": "Nc1c(Oc2ccccc2)cc(O)c2c1C(=O)c1ccccc1C2=O", "values": [
      {"measurement": "AC50", "setting": "[5]", "value": "0.133 µM (active)"},
      {"measurement": "AC50", "setting": "[7]", "value": "5.73 µM (active)"}
    ]},
    {"smiles": "O=C(Cc1ccccc1)OCCc1ccccc1", "values": [
      {"measurement": "AC50", "setting": "[7]", "value": "25 µM (active)"}
    ]},
    {"smiles": "Clc1cccc(Cl)c1Cl", "values": [
      {"measurement": "outcome", "setting": "[4]", "value": "inactive"},
      {"measurement": "outcome", "setting": "[10]", "value": "inactive"},
      {"measurement": "outcome", "setting": "[9]", "value": "inactive"}
    ]},
    {"smiles": "N#Cc1cccnc1", "values": [
      {"measurement": "outcome", "setting": "[1]", "value": "inactive"},
      {"measurement": "outcome", "setting": "[10]", "value": "inactive"},
      {"measurement": "outcome", "setting": "[9]", "value": "inactive"}
    ]},
    {"smiles": "Oc1cc(Cl)c(Cl)cc1Cl", "values": [
      {"measurement": "outcome", "setting": "[6]", "value": "inactive"}
    ]},
    {"smiles": "O=C(O)C1(c2ccc3c(c2)OC[C@H](Cc2ccc(-c4ccccc4)cc2)[C@H]3O)CCCC1", "values": [
      {"measurement": "outcome", "setting": "[1]", "value": "inactive"}
    ]},
    {"smiles": "BrCCCCBr", "values": [
      {"measurement": "outcome", "setting": "[7]", "value": "inactive"}
    ]},
    {"smiles": "CCCCCCCCCCCCc1cccc(S(=O)(=O)O)c1", "values": [
      {"measurement": "outcome", "setting": "[1]", "value": "inactive"},
      {"measurement": "outcome", "setting": "[10]", "value": "inactive"},
      {"measurement": "AC50", "setting": "[6]", "value": "35 µM (active)"},
      {"measurement": "AC50", "setting": "[7]", "value": "0.428 µM (active)"},
      {"measurement": "AC50", "setting": "[9]", "value": "16.1 µM (active)"}
    ]}
  ]
}
